Assay results published in PubChem BioAssay AID720553 (National Center for Advancing Translational Sciences (NCATS), 2013).
The campaign covered roughly 340,000 compounds. About 3,300 (0.97%) were called active. The list comes from a sample in which actives are over-represented; it also holds similar structures and randomly drawn compounds. Unmarked numbers belong to inactive results.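 How the source made its calls: active means maximum activity change below -70%; inconclusive means maximum activity change from -70% to -50%; inactive means maximum activity change above -50%.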

The compounds below were run on Potassium voltage-gated channel subfamily H member 2, brain isoform KCNH2 3.1 (human) (assay: qHTS for Inhibitors of KCHN2 3.1: Mutant qHTS). Settings: U2OS KCNH2 3.1, thallium flux FluxOr; stronger effect = lower value.
Excerpt: Many antipsychotic drugs that inhibit the neurotransmitter dopamine also bind to hERG1 channel which might help explain their antipsychotic activity but also produces cardiac side effects. The discovery of the novel KCNH2 3.1 isoform offers a potential new target for the development of antipsychotic drugs without cardiac side effects. This proposal will use a high throughput thallium flux assay developed for KCNH2 to screen compounds that modulate the activity of KCNH2 3.1. The wild type KCNH2 channel will also be screened in parallel to help define the selective modulators of this KCNH2 3.1 potassium channel. The resulting compounds will be validated in electrophysiology experiments. The availability of animal models will allow future testing in vivo for effects on memory and other aspects of animal physiology linked with psychosis. NIH Chemical Genomics Center [NCGC] NIH Molecular Libraries Probe Centers Network [MLPCN] MLPCN Grant: MH096539 Assay Submitter (PI): James Barrow, Johns Hopkins University, Lieber Institute for Brain Development
U2OS cells were resuspended in cell media containing 10% fetal calf serum (FCS) at a concentration of 2 million cells / mL. The solution was treated with the mutant (3.1) virus at 1.77 x 10^8 / mL and allowed to incubate at room temperature in the dark. After 4 hours of incubation, DMEM + 10% fetal bovine serum (FBS) was added to the cell solution. Three microliter was then dispensed into a 1536 tissue culture treated black assay plates which were incubated overnight at 37 C. Two microliter of loading buffer (HBSS + HEPES + Red40 dye quencher + FluxOr dye) was added and the assay plates were incubated for 45 min at room temperature in the dark. […] A stimulation buffer was added to the plate and the second kinetic read (2 min) was obtained. The rate constant was calculated from the kinetic reads and normalized to the positive and negative DMSO controls.
On the % scale 0 is the no-effect control and ±100 the full control effect.

How did the activity change turn out when `Cc1cc(C)cc(NC(=S)NC2CC3CCCC(C2)N3Cc2cccs2)c1` (stereo not given) was run?
The activity change was -73.1% (active).

How did the activity change turn out when `c1ccc(CCNC2CCCCCC2)cc1` was run?
Its activity change is 12.5%.

With `COc1cccc(CN2CCCC(C(=O)c3ccccc3SC)C2)c1O` (stereo not given) as the compound, how does the activity change read?
Its activity change is -72.3% (active).

With `CCOC(=O)C1(CCc2ccccc2)CCN(Cc2ccco2)CC1` as the compound, how does the activity change read?
The activity change was -96.9% (active).

With `c1ccc(CCN2CCC3(CC2)OCCO3)cc1` as the compound, how does the activity change read?
The activity change was -0.723%.

With `CC1=CC(=Cc2sc3ccccc3[n+]2C)C=C(C)O1` as the compound, how does the activity change read?
Its activity change is -4.47%.

Which activity change does the source give for `CC1CC=CCC12C(=O)NC(=S)NC2=O` (stereo not given) here?
The activity change was 10.6%.

How did the activity change turn out when `CN1CCN(C(=O)COc2ccc(C(C)(C)C)cc2Br)CC1` was run?
Its activity change is -2.07%.

With `Cn1c(O)c(C=Nc2ccc3c(c2)CCC3)c(=O)n(C)c1=O` as the compound, how does the activity change read?
The activity change was -17.3%.

How did the activity change turn out when `CSc1ccc(C(=O)C2CCCN(Cc3ccn[nH]3)C2)cc1` (stereo not given) was run?
The activity change was -19%.

For `OCC#CC[N+]1(CC#Cc2ccccc2)CCCC1`, which activity change is on record?
Its activity change is 13.7%.

How did the activity change turn out when `CC(C)c1ccc(OCC(=O)N2CCCN(C)CC2)cc1` was run?
The activity change was 10.3%.

`CC1C2Cn3c(nc4ccccc43)C1N(C)O2` (stereo not given) was tested. Which activity change did it give?
The activity change was 20.5%.

With `Cc1ncoc1C(=O)NCC1=C(c2cccc3ccccc23)C[C@@H]2CC[C@H]1N2Cc1ccco1` as the compound, how does the activity change read?
The activity change was -7.12%.

With `COc1ccc(C(=O)C2CCCN(Cc3ccc(C)s3)C2)cc1OC` (stereo not given) as the compound, how does the activity change read?
The activity change was -13%.

With `COC(=O)C1=C(c2ccc(F)cc2OCc2ccccc2)C[C@@H]2CC[C@H]1N2C(=O)NCc1ccc(C(C)(C)C)cc1` as the compound, how does the activity change read?
The activity change was -19.4%.

Which activity change does the source give for `O=c1c2ccccc2nc(/C=C/c2ccc(F)cc2)n1-c1ccccc1O` here?
The activity change was -2.48%.

For `COC(=O)C1=C(c2ccc(C(C)=O)cc2)C[C@@H]2CC[C@H]1N2C(=O)NCCNC(C)=O`, which activity change is on record?
The activity change was 21.5%.

`CC(Cc1ccccc1)NCCC(c1ccccc1)c1ccccc1` (stereo not given) was tested. Which activity change did it give?
Its activity change is -112% (active).

Which activity change does the source give for `CN(C)c1nc(N(C)C)nc(N(C#N)CCCl)n1` here?
Its activity change is -8.4%.

How did the activity change turn out when `COc1cc(OC)cc(C2(C#N)CCN(C)CC2)c1` was run?
Its activity change is 5.57%.

How did the activity change turn out when `CNC(=O)O/N=C(\N)Cc1csc2ccc(Cl)cc12` was run?
Its activity change is 4.55%.

With `CCN1c2nc3c(C)cccn3c(=O)c2CC2(C(=O)N(C)C(=O)N(C)C2=O)C1C` (stereo not given) as the compound, how does the activity change read?
The activity change was -4.08%.

With `COC(=O)C1=C(c2ccc(F)cc2OCc2ccccc2)C[C@@H]2CC[C@H]1N2C(=O)NCc1ccc2[nH]ccc2c1` as the compound, how does the activity change read?
The activity change was 1.25%.

How did the activity change turn out when `CC(C)c1ccc(OCC(=O)N2CCN(C)CC2)c(Br)c1` was run?
The activity change was -93.1% (active).

Which activity change does the source give for `COC(=O)CN1C(=O)C2(C(C(=O)OC)=C(N)Oc3ccccc32)C2=C1CC(C)(C)CC2=O` (stereo not given) here?
Its activity change is -17.7%.

Which activity change does the source give for `COc1ccc2[nH]c3c(c2c1)CCN[C@H]3C` here?
Its activity change is 2.31%.

Which activity change does the source give for `COC(=O)C1=C(c2ccc(F)cc2OCc2ccccc2)C[C@@H]2CC[C@H]1N2C(=O)NCc1ccc(OC)c(OC)c1` here?
Its activity change is -73.8% (active).

With `CC1(C)C(c2ccccc2)=NC(c2cccnc2)=[N+]1[O-]` as the compound, how does the activity change read?
Its activity change is 0.45%.

Which activity change does the source give for `NC(=O)Cn1cc(C(=O)c2ccccc2F)c2ccccc21` here?
The activity change was 3.8%.

For `CCOC(=O)C1(c2ccccc2)CCN(CC(O)c2ccc(NC(C)=O)cc2)CC1` (stereo not given), which activity change is on record?
The activity change was -5.82%.

With `CCOC(=O)C1(Cc2ccc(Cl)cc2)CCN(C(C)CCn2cccn2)CC1` (stereo not given) as the compound, how does the activity change read?
Its activity change is -115% (active).

Which activity change does the source give for `CC(Cc1ccccc1)NC=O` (stereo not given) here?
The activity change was 13.6%.

Which activity change does the source give for `N#Cc1ccc(Cn2cc(C(=O)c3ccco3)c3ccccc32)cc1` here?
The activity change was -80.8% (active).

Which activity change does the source give for `CC(=O)NC(=O)NC(C)Cc1ccccc1` (stereo not given) here?
Its activity change is -18.9%.

For `COP(=O)(OC)C(NC(=O)c1ccc(C)cc1)C(Cl)(Cl)Cl` (stereo not given), which activity change is on record?
Its activity change is 10.5%.

Which activity change does the source give for `CC(=C1C(=O)c2ccccc2C1=O)N1CCN(CCN=Cc2c(O)n(C)c(=O)n(C)c2=O)CC1` here?
The activity change was 10.3%.

For `CSC1=NP(=S)(SC)N(C)c2nc3n(c21)CCC3` (stereo not given), which activity change is on record?
Its activity change is -5.66%.

With `CC(=CCOc1ccc2ccc(=O)oc2c1)C1=CC(=O)C(C)(C)O1` as the compound, how does the activity change read?
Its activity change is 4.08%.

With `c1ccc(C2NCc3ccccc3-n3cccc32)cc1` (stereo not given) as the compound, how does the activity change read?
The activity change was 12.2%.
